# Experimental data reported in PubChem BioAssay AID493067 (National Center for Advancing Translational Sciences (NCATS), 2011).
# Records with an inconclusive call do not appear. A number with no mark means an inactive call. Calls of active or inactive are those of the source. Calls follow the shape of the dose curve; as a rule, active = well fitted activation curve with a large enough effect; inconclusive = small, poorly fitted or top-dose-only effect; inactive = flat fitted curve, though single readings scatter.
# Assay: Confirmation Concentration-Response Assay for qHTS Assay for Epigenetic Modulators
# Conditions: murine C127i LDR cells, GFP reporter derepression, 30 h; series mostly up to 46.1 µM; GFP activation: at the top concentration
# Excerpt: NIH Molecular Libraries Screening Centers Network [MLSCN] NIH Chemical Genomics Center [NCGC] MLSCN Grant: 1 X01 MH079860-01 Assay Provider: Elisabeth D. Martinez, University of Texas SW Medical Center NCGC Assay Overview: This assay, used for the primary screen, was employed here to confirm actives identified from the Locus Derepression (LDR) assay (PubChem AID 1865). The LDR assay detects the derepression of a GFP reporter that is stably integrated in a region of the genome of murine c127i mammary cells that is presumably silenced. Compounds that derepress or induce this reporter locus are identified by enumerating GFP positive cells using an Acumen Explorer Ex3 (TTP Labtech) laser-scanning microplate cytometer.
# NCGC Assay Protocol Summary: Three hundred LDR cells in 5 uL per well were dispensed into black, clear-bottom 1536-well plates. Twenty-three nL compound was transferred to the assay plate and cells were incubated 30 hours at 37 C. Medium was removed, cells were washed two times with PBS, and GFP-positive cells were enumerated as fluorescent objects between the sizes of 20 to 120 um width and depth using an Acumen Explorer Ex3 (TTP Labtech) laser-scanning microplate cytometer. For further details, see Johnson, RL, Huang, W, Jadhav, A, Austin, CP, Inglese, J, Martinez, ED (2008). A quantitative high-throughput screen identifies potential epigenetic modulators of gene expression. Anal Biochem 375: 237-48.
Compound,GFP activation [%],Potency
Cc1ccc(/C=[N+](\[O-])c2ccc(N(C)C)cc2)c2nsnc12,1.81,
CC(=O)[C@H](CC(C)C)NC(=O)[C@@H](CC(C)C)NC(=O)[C@H](CC(C)C)NC(=O)OCc1ccccc1,,3.98 µM (active)
N#CC1=C(N)n2c(s/c(=C\c3cccs3)c2=O)=C(C#N)C1c1cccs1 (stereo not drawn),,15.8 µM (active)
CCOC(=O)c1cc2c(=O)n3ccccc3nc2n(Cc2ccco2)c1=NC(=O)c1ccc(Br)cc1,,15.8 µM (active)
Cc1nc(CSc2nsc(/C=C/N(C)C)c2C#N)cs1,1.2,
O=C(CSc1cccc[n+]1[O-])c1ccccc1Br,,25.1 µM (active)
COCCNC(=S)N/N=C(\C)c1ccccc1O,,6.31 µM (active)
CCc1nnc(NC(=O)c2cccc(C(=O)Nc3nnc(CC)s3)n2)s1,,7.94 µM (active)
CCc1ccc(NC(=O)C2CCC(CNS(=O)(=O)c3ccc4c(c3)CC(C)N4C(C)=O)CC2)cc1 (stereo not drawn),3.66,
Oc1ccc(Br)cc1C=Nc1ccc2c3c(cccc13)CC2,5.39,
COc1cccc(/C=N/Nc2nc(Nc3ccccc3)nc(-n3nc(C)cc3C)n2)c1O,,3.98 µM (active)
O=C(O)CCCCCN1C(=O)/C(=C\c2ccc(-c3ccc(Cl)cc3)o2)SC1=S,,7.94 µM (active)
CCOn1c(=O)c[n+]([O-])c2ccccc21,11.4,
N#Cc1sc2nc(-c3ccccc3)cc(C(F)(F)F)c2c1N,,15.8 µM (active)
CN(c1ccccc1)S(=O)(=O)c1nnc(NC(=O)c2ccccc2)s1,-1.8,
S=C(Nc1ccccc1)c1ccccn1,,15.8 µM (active)
CC1=C/C(=N\NC(=S)Nc2cccnc2)CC(C)(C)C1,,3.16 µM (active)
COc1ccc2c(C)nc(Nc3nc(-c4ccccc4)cc(=O)[nH]3)nc2c1,,4.47 µM (active)
Cc1cccn2c(=O)c(/C=C3\SC(=S)N(CC(C)C)C3=O)c(NCCCOC(C)C)nc12,,3.55 µM (active)
CCN(CC)c1ccc2c(c1)oc(=O)c1c(Cl)cc(=O)oc12,,3.98 µM (active)
CN(C)S(=O)(=O)c1ccc2c(c1)/C(=C/c1cc3c([nH]1)CCCC3)C(=O)N2,,14.1 µM (active)
Cc1cc(N2CCN(c3ccc([N+](=O)[O-])c4cccnc34)CC2)c2ccccc2n1,,12.6 µM (active)
CCOc1ccc(NC(=O)c2nc(S(=O)(=O)Cc3ccccc3F)ncc2Cl)cc1,-3.66,
